Measured values as given in PubChem BioAssay AID1159580 (chemical genetic matrix, 2015).
In all, about 5,500 compounds went through this assay and about 2,000 (36%) were called active. About 18% were inconclusive and are not listed. No stated cut-off is given here; in the data, active means normalized growth mostly below about 0.91 (no sharp cut-off); inconclusive means no clear call, values can overlap the other calls; inactive means mostly above about 0.92. Some of the results follow.

Assay: chemical genetic growth profiling, strain panel (AID 1159580);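 further: tested at 20 µM; growth read once vehicle control cultures reached saturation at 30 °C; 1 = growth at the plate median or of vehicle wells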
Details: growth OD

Measured: normalized growth

COc1ccc(C[C@H](N)C(=O)N[C@@H]2[C@@H](CO)OC(n3cnc4c(N(C)C)ncnc43)[C@@H]2O)cc1 (some centres not stated)
inactive: S. cerevisiae deletion strains, locus YJR075W, strain HOC1, stronger effect = lower value 0.997 | S. cerevisiae deletion strains, locus YKL009W, strain mrt4, stronger effect = lower value 1.03 | S. cerevisiae deletion strains, locus YKL068W, stronger effect = lower value 1.02 | S. cerevisiae deletion strains, locus YKL085W, strain MDH1 (second series), stronger effect = lower value 1.01 | S. cerevisiae deletion strains, locus YKL085W, strain MDH1, stronger effect = lower value 1.01 | S. cerevisiae deletion strains, locus YKL160W, strain elf1, stronger effect = lower value 0.993 | S. cerevisiae deletion strains, locus YKL190W, strain CNB1, stronger effect = lower value 1 | S. cerevisiae deletion strains, locus YKR001C, strain vps1, stronger effect = lower value 1.02 | S. cerevisiae deletion strains, locus YKR026C, strain gcn3, stronger effect = lower value 1 | S. cerevisiae deletion strains, locus YKR091W, strain srl3, stronger effect = lower value 1.02 | S. cerevisiae deletion strains, locus YLL001W, strain dnm1, stronger effect = lower value 0.961 | S. cerevisiae deletion strains, locus YLL026W, stronger effect = lower value 0.987 | S. cerevisiae deletion strains, locus YLL041C, strain sdh2, stronger effect = lower value 1 | S. cerevisiae deletion strains, locus YLR027C, strain aat2, stronger effect = lower value 0.997 | S. cerevisiae deletion strains, locus YLR039C, strain RIC1, stronger effect = lower value 1.04 | S. cerevisiae deletion strains, locus YLR058C, strain SHM2, stronger effect = lower value 1.01 | S. cerevisiae deletion strains, locus YLR102C, strain apc9, stronger effect = lower value 1.01 | S. cerevisiae deletion strains, locus YLR113W, strain HOG1, stronger effect = lower value 0.989 | S. cerevisiae deletion strains, locus YLR221C, strain rsa3, stronger effect = lower value 0.991 | S. cerevisiae deletion strains, locus YLR258W, strain gsy2, stronger effect = lower value 1 | S. cerevisiae deletion strains, locus YLR262C, strain YPT6 (second series), stronger effect = lower value 1.01 | S. cerevisiae deletion strains, locus YLR262C, strain YPT6, stronger effect = lower value 1.04 | S. cerevisiae deletion strains, locus YLR268W, strain sec22, stronger effect = lower value 1.01 | S. cerevisiae deletion strains, locus YLR320W, strain mms22, stronger effect = lower value 1 | S. cerevisiae deletion strains, locus YLR330W, strain CHS5, stronger effect = lower value 1.01 | S. cerevisiae deletion strains, locus YLR342W, strain FKS1 (second series), stronger effect = lower value 0.992 | S. cerevisiae deletion strains, locus YLR342W, strain FKS1, stronger effect = lower value 0.996 | S. cerevisiae deletion strains, locus YLR357W, strain rsc2, stronger effect = lower value 1.01 | S. cerevisiae deletion strains, locus YLR370C, strain arc18, stronger effect = lower value 0.985 | S. cerevisiae deletion strains, locus YLR371W, strain rom2, stronger effect = lower value 1.02 | S. cerevisiae deletion strains, locus YLR384C, strain iki3, stronger effect = lower value 0.979 | S. cerevisiae deletion strains, locus YLR418C, strain cdc73, stronger effect = lower value 0.988 | S. cerevisiae deletion strains, locus YML016C, strain PPZ1, stronger effect = lower value 1.01 | S. cerevisiae deletion strains, locus YML032C, strain rad52, stronger effect = lower value 1.03 | S. cerevisiae deletion strains, locus YML120C, strain ndi1, stronger effect = lower value 0.996 | S. cerevisiae deletion strains, locus YML124C, strain tub3, stronger effect = lower value 1.02 | S. cerevisiae deletion strains, locus YMR058W, strain fet3, stronger effect = lower value 1 | S. cerevisiae deletion strains, locus YMR078C, strain ctf18, stronger effect = lower value 1.02 | S. cerevisiae deletion strains, locus YMR125W, strain sto1, stronger effect = lower value 1.01 | S. cerevisiae deletion strains, locus YMR129W, stronger effect = lower value 0.995 | S. cerevisiae deletion strains, locus YMR205C, strain PFK2, stronger effect = lower value 1 | S. cerevisiae deletion strains, locus YMR223W, strain ubp8, stronger effect = lower value 1.03 | S. cerevisiae deletion strains, locus YMR231W, strain pep5, stronger effect = lower value 0.987 | S. cerevisiae deletion strains, locus YMR263W, strain SAP30, stronger effect = lower value 1 | S. cerevisiae deletion strains, locus YMR307W, strain GAS1, stronger effect = lower value 1.06 | S. cerevisiae deletion strains, locus YNL067W, strain RPL9B, stronger effect = lower value 1 | S. cerevisiae deletion strains, locus YNL071W, strain lat1, stronger effect = lower value 1.01 | S. cerevisiae deletion strains, locus YNL128W, strain TEP1, stronger effect = lower value 1.01 | S. cerevisiae deletion strains, locus YNL153C, strain GIM3, stronger effect = lower value 0.988 | S. cerevisiae deletion strains, locus YNL183C, strain NPR1, stronger effect = lower value 0.935 | S. cerevisiae deletion strains, locus YNL209W, strain ssb2, stronger effect = lower value 0.996 | S. cerevisiae deletion strains, locus YNL233W, strain BNI4, stronger effect = lower value 1 | S. cerevisiae deletion strains, locus YNL248C, strain rpa49, stronger effect = lower value 1.01 | S. cerevisiae deletion strains, locus YNL250W, strain rad50, stronger effect = lower value 1.04 | S. cerevisiae deletion strains, locus YNL271C, strain bni1, stronger effect = lower value 1.01 | S. cerevisiae deletion strains, locus YNL298W, strain CLA4, stronger effect = lower value 1.01 | S. cerevisiae deletion strains, locus YNL307C, strain MCK1, stronger effect = lower value 1.04 | S. cerevisiae deletion strains, locus YNL322C, strain KRE1 (second series), stronger effect = lower value 0.994 | S. cerevisiae deletion strains, locus YNL322C, strain KRE1, stronger effect = lower value 1.01 | S. cerevisiae deletion strains, locus YNR049C, strain mso1, stronger effect = lower value 0.987 | S. cerevisiae deletion strains, locus YNR052C, strain pop2, stronger effect = lower value 1.02 | S. cerevisiae deletion strains, locus YOL006C, strain TOP1, stronger effect = lower value 1.02 | S. cerevisiae deletion strains, locus YOL012C, strain htz1 0.862 | S. cerevisiae deletion strains, locus YOL147C, strain pex11, stronger effect = lower value 1.02 | S. cerevisiae deletion strains, locus YOR001W, strain rrp6, stronger effect = lower value 0.988 | S. cerevisiae deletion strains, locus YOR061W, strain CKA2, stronger effect = lower value 1.01 | S. cerevisiae deletion strains, locus YOR069W, strain VPS5, stronger effect = lower value 0.996 | S. cerevisiae deletion strains, locus YOR070C, strain gyp1, stronger effect = lower value 0.984 | S. cerevisiae deletion strains, locus YOR080W, strain dia2, stronger effect = lower value 0.992 | S. cerevisiae deletion strains, locus YOR083W, strain WHI5, stronger effect = lower value 1.02 | S. cerevisiae deletion strains, locus YOR106W, strain vam3, stronger effect = lower value 0.984 | S. cerevisiae deletion strains, locus YOR136W, strain idh2, stronger effect = lower value 1.02 | S. cerevisiae deletion strains, locus YOR144C, strain elg1, stronger effect = lower value 1.01 | S. cerevisiae deletion strains, locus YOR184W, strain ser1, stronger effect = lower value 1.04 | S. cerevisiae deletion strains, locus YOR231W, strain MKK1, stronger effect = lower value 0.961 | S. cerevisiae deletion strains, locus YOR265W, strain rbl2, stronger effect = lower value 0.991 | S. cerevisiae deletion strains, locus YOR270C, strain vph1, stronger effect = lower value 0.993 | S. cerevisiae deletion strains, locus YOR290C, strain snf2, stronger effect = lower value 1 | S. cerevisiae deletion strains, locus YOR316C, strain cot1, stronger effect = lower value 1.02 | S. cerevisiae deletion strains, locus YPL051W, strain arl3, stronger effect = lower value 0.976 | S. cerevisiae deletion strains, locus YPL055C, strain LGE1, stronger effect = lower value 1 | S. cerevisiae deletion strains, locus YPL078C, strain atp4, stronger effect = lower value 0.972 | S. cerevisiae deletion strains, locus YPL106C, strain sse1, stronger effect = lower value 0.996 | S. cerevisiae deletion strains, locus YPL240C, strain hsp82, stronger effect = lower value 0.986 | S. cerevisiae deletion strains, locus YPL241C, strain CIN2, stronger effect = lower value 1 | S. cerevisiae deletion strains, locus YPL256C, strain CLN2, stronger effect = lower value 0.965 | S. cerevisiae deletion strains, locus YPR119W, strain clb2, stronger effect = lower value 1.01 | S. cerevisiae deletion strains, locus YPR141C, strain kar3, stronger effect = lower value 1.03 | S. cerevisiae deletion strains, locus YPR163C, strain tif3, stronger effect = lower value 1.02 | S. cerevisiae deletion strains, locus YPR167C, strain met16, stronger effect = lower value 1.02 | S. cerevisiae deletion strains, strain wtn01, stronger effect = lower value 0.986 | S. cerevisiae strains, strain wild type, stronger effect = lower value 1.01
